Data as given in PubChem BioAssay AID1159580 (chemical genetic matrix, 2015).
Values joined by “and” are separate entries in the source; they are usually repeats but may differ in a detail not shown here. Identical values can stand only once. Among all 5,500 compounds or so, about 2,000 (36%) were called active. About 18% were inconclusive and are not listed. Rule as the data show it: active = normalized growth mostly below about 0.91 (no sharp cut-off); inconclusive = no clear call, values can overlap the other calls; inactive = mostly above about 0.92. Some of the results follow.

Experiment: chemical genetic growth profiling, strain panel (AID 1159580);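 also: tested at 20 µM; growth read once vehicle control cultures reached saturation at 30 °C; 1 = growth at the plate median or of vehicle wells; lower values mean less growth of the strain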
Settings: S. cerevisiae deletion strains, growth OD

Measured: normalized growth

Nc1ccc(S(=O)(=O)Nc2ccc(Cl)nn2)cc1
inactive: locus YAL013W, strain DEP1, stronger effect = lower value 1.01 | locus YAL021C, strain ccr4, stronger effect = lower value 0.982 | locus YAL026C, strain drs2, stronger effect = lower value 0.996 | locus YAL030W, strain snc1, stronger effect = lower value 0.985 | locus YBL061C, strain skt5, stronger effect = lower value 0.984 | locus YBR009C, strain hhf1, stronger effect = lower value 0.994 | locus YBR021W, strain FUR4, stronger effect = lower value 0.977 | locus YBR023C, strain chs3, stronger effect = lower value 0.984 | locus YBR171W, strain sec66, stronger effect = lower value 0.976 | locus YBR229C, strain ROT2, stronger effect = lower value 0.995 | locus YBR231C, strain swc5, stronger effect = lower value 0.995 | locus YBR279W, strain paf1, stronger effect = lower value 0.998 | locus YCL011C, strain gbp2, stronger effect = lower value 0.987 | locus YCL016C, strain dcc1, stronger effect = lower value 0.971 | locus YCL029C, strain bik1, stronger effect = lower value 0.996 | locus YCL061C, strain MRC1, stronger effect = lower value 0.984 | locus YCL069W, strain vba3, stronger effect = lower value 0.993 | locus YCR088W, strain abp1, stronger effect = lower value 0.987 | locus YDL005C, strain med2, stronger effect = lower value 0.996 | locus YDL035C, strain GPR1, stronger effect = lower value 1.02 | locus YDL040C, strain nat1, stronger effect = lower value 0.992 | locus YDL074C, strain BRE1, stronger effect = lower value 0.978 | locus YDL101C, strain DUN1, stronger effect = lower value 1.01 | locus YDL134C, strain PPH21, stronger effect = lower value 1.01 | locus YDL185W, strain tfp1, stronger effect = lower value 1.01 | locus YDL192W, strain arf1, stronger effect = lower value 1.01 | locus YDR001C, strain nth1, stronger effect = lower value 0.987 | locus YDR069C, strain doa4, stronger effect = lower value 0.999 | locus YDR101C, strain arx1, stronger effect = lower value 0.961 | locus YDR137W, strain rgp1, stronger effect = lower value 0.996 | locus YDR150W, strain NUM1, stronger effect = lower value 0.999 | locus YDR159W, strain sac3, stronger effect = lower value 1.02 | locus YDR162C, strain NBP2, stronger effect = lower value 1.02 | locus YDR195W, strain ref2 0.968 | locus YDR297W, strain sur2, stronger effect = lower value 0.993 | locus YDR318W, strain mcm21, stronger effect = lower value 1 | locus YDR334W, strain swr1, stronger effect = lower value 0.984 | locus YDR335W, strain msn5, stronger effect = lower value 0.994 | locus YDR388W, stronger effect = lower value 1.01 | locus YDR392W, strain spt3, stronger effect = lower value 0.929 | locus YDR502C, strain sam2, stronger effect = lower value 1 | locus YEL003W, strain gim4, stronger effect = lower value 1 | locus YEL037C, strain rad23, stronger effect = lower value 0.991 | locus YEL061C, strain CIN8 (second series), stronger effect = lower value 0.992 | locus YEL061C, strain CIN8, stronger effect = lower value 1 | locus YER015W, strain faa2, stronger effect = lower value 0.973 | locus YER016W, strain bim1, stronger effect = lower value 1 | locus YER110C, stronger effect = lower value 1.01 | locus YER111C, strain swi4, stronger effect = lower value 0.986 | locus YER155C, strain BEM2 (second series), stronger effect = lower value 1 | locus YER155C, strain BEM2, stronger effect = lower value 0.998 | locus YER167W, strain BCK2, stronger effect = lower value 1.01 | locus YFR010W, strain ubp6, stronger effect = lower value 0.99 | locus YGL078C, strain dbp3, stronger effect = lower value 1 | locus YGL086W, strain mad1, stronger effect = lower value 0.988 | locus YGL167C, strain pmr1, stronger effect = lower value 0.983 | locus YGL173C, strain kem1, stronger effect = lower value 0.99 | locus YGL227W, strain vid30, stronger effect = lower value 0.979 | locus YGL240W, strain doc1, stronger effect = lower value 0.992 | locus YGL248W, strain PDE1, stronger effect = lower value 0.999 | locus YGL253W, strain hxk2, stronger effect = lower value 1 | locus YGR135W, strain pre9, stronger effect = lower value 1.06 | locus YGR252W, strain gcn5, stronger effect = lower value 1.04 | locus YHR013C, strain ard1, stronger effect = lower value 0.965 | locus YHR027C, strain rpn1, stronger effect = lower value 0.995 | locus YHR030C, strain SLT2, stronger effect = lower value 1 and 0.995 | locus YHR079C, strain IRE1 (second series), stronger effect = lower value 1.01 | locus YHR079C, strain IRE1, stronger effect = lower value 0.989 | locus YHR094C, strain hxt1, stronger effect = lower value 1.01 | locus YHR129C, strain ARP1, stronger effect = lower value 1.01 | locus YHR142W, strain chs7, stronger effect = lower value 0.994 | locus YHR200W, strain rpn10, stronger effect = lower value 1 | locus YIL066C, strain RNR3, stronger effect = lower value 0.992 | locus YIL073C, strain SPO22, stronger effect = lower value 1.07 | locus YIL125W, strain kgd1, stronger effect = lower value 0.994 | locus YIR030C, strain dcg1, stronger effect = lower value 1.01 | locus YJL092W, strain hpr5, stronger effect = lower value 0.983 | locus YJL095W, strain BCK1 (second series), stronger effect = lower value 0.988 | locus YJL095W, strain BCK1, stronger effect = lower value 1.01 and 0.984 | locus YJL115W, strain asf1, stronger effect = lower value 0.991 | locus YJL129C, strain trk1, stronger effect = lower value 1.01 | locus YJL134W, strain LCB3, stronger effect = lower value 1.01 | locus YJL154C, strain vps35, stronger effect = lower value 0.986 | locus YJL164C, strain tpk1, stronger effect = lower value 0.985 | locus YJL166W, strain qcr8, stronger effect = lower value 0.984 | locus YJL168C, strain set2, stronger effect = lower value 1 | locus YJL187C, strain SWE1 (second series), stronger effect = lower value 0.992 | locus YJL187C, strain SWE1, stronger effect = lower value 0.986
